Source: ChEMBL document CHEMBL4888484, “Replenishing the malaria drug discovery pipeline: Screening and hit evaluation of the MMV Hit Generation Library 1 (HGL1) against asexual blood stage Plasmodium falciparum ,using a nano luciferase reporter read-out” (2022)
About 540 (0.36%) of roughly 150,000 compounds showed an effect of 50% or more. This is one part of a sample in which strong results are shown more often than they occur.

tested on: Plasmodium falciparum; assay: Primary screen in NF54 nanoGlo assay, in single point, at 2uM, 72h; a lower Z score goes with more inhibition; type: functional, Erythrocyte; settings: timepoint 72 hour

Compound	% Inhibition [%]	Z score
COC(=O)C1=C(c2ccccc2)S/C(=C2/C(=S)C(C)(C)Nc3ccc(C)cc32)S1	-8	0.99
CC(C)(C)OC(=O)N1CC2CC1CCC2=O (configuration not stated)	-3	0.51
CC(=O)Nc1c(-c2ccc(F)cc2)c(C)nn1-c1ccc(C(=O)Nc2cccc(F)c2)cc1	-5	0.93
CN(C)[C@H]1CCN(CC(=O)NC2(c3cc(F)ccc3F)CC2)C1	8	-1.27
Fc1ccc(-c2nc3c(cnn3C3CCCC3)[nH]2)cc1	-6	0.81
Cc1ccc(S(=O)(=O)N2CCO[C@@H](COc3ccccc3)C2)c(C)c1NS(C)(=O)=O	0	0.05
COc1cccc2c1Oc1c(c(=O)n(-c3ccccc3)n1CC(=O)Nc1cccc(F)c1)C2	-19	1.9
Cc1oc(-c2ccn[nH]2)cc1S(=O)(=O)Nc1cccc(Cl)c1	59	-0.35
COCCCN(Cc1ccc(C(O)(c2ccc(OC)cc2)c2ccc(OC)cc2)o1)Cc1ccccc1OC	3	-0.38
CCC(=O)N1c2ncnn2C(c2ccc(C)cc2)CC1c1ccccc1 (configuration not stated)	3	-0.41
CCc1ccc(CN2CCC[C@H](CNC(=O)c3ccc[nH]3)C2)nc1	-4	0.44
COc1ccccc1C(=O)NC1=NN2C(=NC(c3ccc(Cl)cc3)=C[C@H]2c2ccc(Cl)cc2)N1	97	-10.07
COc1ccc2[nH]c3c(c2c1)CC(C(=O)O)NC3c1ccc(OC)c(CN2CCN(c3ccccc3F)CC2)c1 (configuration not stated)	74	-11.3
CCN1CCCCc2cc(C(=O)N[C@H]3CCS(=O)(=O)C3)sc21	-2	0.2
Oc1cccc(CNc2cccc3cccnc23)c1	27	-3.62
Cc1cccc(Cc2c(C)nn(-c3nc(C)cc(C)n3)c2O)c1	36	2.2
COc1ccc([C@@H](CC(=O)NCc2ccc(F)cc2)c2c[nH]c3ccccc23)c(OC)c1	3	-0.42
Cc1cnc(NC(=O)c2cccc3ccccc23)s1	-12	2.18
CC(C)(C)c1ccc(=O)n(CC2CN(c3cnsn3)C2)n1	-16	2.38

Compound	% Inhibition [%]	Z score
Cc1cccc(NC(=O)Cn2ccc3ccc(-c4nnc(C)o4)cc32)c1	6	-0.76
Cc1ccc(NC(=O)c2c(C)nc3sc(C(=O)NCc4ccccc4)c(N)c3c2-c2cccs2)c(C)c1	61	-9.57
CCc1nnc([C@@H]2CCCN2C(=O)NCc2ccc(F)cc2)[nH]1	-5	0.68
Cc1ccc(CNC(=O)CN2CCN(C(=O)Nc3ccc(Cl)cc3)CC2=O)o1	7	-1.32
CN(CC(=O)NCCCc1ccco1)c1nnc(N2CCCC2=O)s1	-11	2.07
CCOC(=O)NCCC(=O)NCCC[C@H]1CCCCO1	-4	0.49
CCc1ccc(-c2cc3n(n2)C[C@@](C)(C(=O)NC2CCCCCC2)N(c2ccc(F)cc2)C3=O)cc1	0	0.02
CN1CC2(CCN(C(=O)c3ccccc3O)CC2)C[C@@H](c2ccccc2)C1=O	-14	1.81
CC(=O)c1ccccc1C(=O)NCCCc1ncc[nH]1	-9	1.13
Cc1nc2cc(NC(=O)[C@@]3(C)CCCN(C(=O)c4ccccc4)C3)ccc2o1	55	-8.5
N#Cc1nc2c(C#N)c(N)n(CCc3ccccc3)c2nc1C#N	88	-11.87
O=C(Cn1ncn2nc(-c3ccccc3)cc2c1=O)N1CCCCC1	-20	1.75
Cc1ccc(C(F)(F)C(=O)NCCC(=O)NS(C)(=O)=O)cc1	57	-7.27
CCC1=C(c2ccc(C)cc2)S(=O)(=O)N=C1N1CCC(C(=O)NC2CCC(C)CC2)CC1 (configuration not stated)	-12	1.49
O=C(Nc1ccc(-c2c3ccccc3c(-c3ccc(NC(=O)c4cccc5ccccc45)cc3)c3ccccc23)cc1)c1cccc2ccccc12	-8	1.08
O=C(NCC1(c2ccccc2Cl)CCOCC1)N1CCOCC1	-4	0.54
Cc1ccc(Nc2nc(N)nc(Cn3cnc(C)c3C)n2)cc1	-3	0.51
CC(=O)c1cccc(NC(=O)[C@@]23CCC(=O)N2c2ccccc2C(=O)N3C)c1	84	-11.29
COc1ccc(C(=O)N2c3ncnn3C(c3ccccc3)CC2c2ccc(C)cc2)cc1OC (configuration not stated)	76	-10.75

Compound	% Inhibition [%]	Z score
CCn1cc(C#N)c(=O)c2cc(F)c(N3CCN(Cc4ccccc4)CC3)cc21	68	-7.22
COc1cccc(-c2nsc(C(=O)NCc3cccs3)c2N)c1	18	-2.8
Cc1cc(O)nc([C@H](C)N(C)CC2CCOCC2)n1	-12	1.59
C=CCn1ncc(-c2cn([C@@H](CC)c3cc(C)ccn3)nn2)c1C	10	-1.39
CC(=O)NCCn1ccnc1-c1ccc(F)c(F)c1F	-9	1.18
Cc1ccc(CN2CCN(C[C@@H](O)Cn3c4ccccc4n4c(=O)cc(C)c(C#N)c34)CC2)c(C)c1	86	-13.14
COc1ccccc1CNc1nc2[nH]c3c(c(=O)n2n1)CCCC3	8	-0.7
O=C(Nc1cccnc1)c1cccc(Oc2cccc(C(F)(F)F)c2)c1	-13	1.85
Cc1ccc(S(=O)(=O)N2CCN(C(=O)NCc3nccn3C)CC2)cc1	-12	2.31
N#C[C@@H](C(=O)c1cc2ccccc2[nH]1)c1nc2ccccc2s1	16	-2.03
CN1C(=O)CC[C@@]12CCN(C(=O)Nc1ccc3c(c1)OCCO3)C2	-5	0.78
O=C(Nc1ccc(Cl)cc1)N1Cc2nc[nH]c2C[C@H]1c1nc(-c2ccc3ccccc3c2)no1	19	-2.22
Oc1cc(OCc2ccccc2F)ccc1-c1[nH]ncc1-c1ccccc1	52	-11.1
Cc1cccnc1[C@H](C)NC(=O)CNC(=O)N(C)C	-9	1.68
CCO[C@H]1CN(C(=O)Cc2nc(C)sc2C)C[C@@H]1O	0	0.05
CCOc1cccc2c1OC[C@@H](C(=O)N1CCCS1(=O)=O)C2	-7	1.2
CCOC(=O)c1nccc(C#N)c1Cl	40	-5.19
O=C(O)CN1CCC[C@H](c2nc(-c3ccccc3)c[nH]2)C1	-8	0.94
